Measured values from PubChem BioAssay AID602448 (National Center for Advancing Translational Sciences (NCATS), 2012).
Calls of active or inactive are those of the source.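 Rule for the calls: active = max inhibition of at least 60%; inconclusive = max inhibition above 30% but below 60%; inactive = max inhibition of 30% or less.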

These compounds were tested against Follicle-stimulating hormone receptor (Homo sapiens) (UniProt P23945) (assay: qHTS for antagonists of the Thyroid Stimulation Hormone Receptor: Hit Validation with Follickle Stimulating Hormone Receptor (FSHR)). Details: FSHR-expressing cells, cAMP HTRF, antagonist counterscreen; stronger effect = higher value.
Description: The thyroid-stimulating hormone receptor (TSHR) is a member of the 7 trans-membrane-spanning receptor (7TMR) family of cell surface receptors. TSHR-mediated hyperthyroidism is important in thyroid pathology. The development of small molecule antagonists of TSHR may lead to therapeutic approaches for TSHR-mediated hyperthyroidism caused by constitutively activating mutations or stimulating auto-antibodies associated with Graves' disease. Graves' disease is the leading cause of hyperthyroidism and is caused by autoantibodies that stimulate TSHR (TsAbs) causing thyroid growth and unregulated overproduction of thyroid hormones and existing treatments have liabilities (agranulocytosis). In addition, TSHRs are known to be expressed in multiple extrathyroidal tissues including bone, brain, kidney, testis, fat and cells of the immune system but the role of the TSHR in these tissues is not clear. Therefore, TSHR antagonists/inverse agonists could be used as probes of extrathyroidal TSHR function. Finally, TSHR inverse agonists, which are a subclass of antagonists that inhibit agonist-independent (or basal or constitutive) TSHR signaling, could be used to inhibit TSH-independent signaling in patients with recurrent or metastatic thyroid cancer who are receiving thyroid hormone to suppress TSH. In collaboration between scientist from the NCGC and the NIDDK, a miniaturized HTRF high-throughput screen was developed. It's a cell based assay, where an anti cAMP antibody contains a fluorescent cryptate tag (excitation 337 nm; emission 620 nm) and the acceptor is cAMP-d2 (excitation 620 nm; emission 665 nm). When antibody and cAMP-d2 interact and are excited by a 337 nm light, a FRET occurs resulting in emission at 665 nm. The assay is competition between cAMP-d2 and cAMP (from the cell lysate). The homogeneous protocol allows for one step dispense after stimulation that is automation friendly. This is a hit validation assay in a counterscreen using FSHR, a closely related hormone receptor NIH Chemical Genomics Center [NCGC] NIH Molecular Libraries Probe Centers Network [MLPCN] Grant: MH090855 Assay Provider: Marvin Gershengorn, NIDDK
An anti cAMP antibody contains a fluorescent cryptate tag (excitation 337 nm; emission 620 nm) and the acceptor is cAMP-d2 (excitation 620 nm; emission 665 nm). When antibody and cAMP-d2 interact and are excited by a 337 nm light, a FRET occurs resulting in emission at 665 nm. The assay is competition between cAMP-d2 and cAMP (from the cell lysate). The homogeneous protocol allows for one step dispense after stimulation that is automation friendly.

Chain of Follicle-stimulating hormone receptor (Homo sapiens) (P23945 whole entry, looked up): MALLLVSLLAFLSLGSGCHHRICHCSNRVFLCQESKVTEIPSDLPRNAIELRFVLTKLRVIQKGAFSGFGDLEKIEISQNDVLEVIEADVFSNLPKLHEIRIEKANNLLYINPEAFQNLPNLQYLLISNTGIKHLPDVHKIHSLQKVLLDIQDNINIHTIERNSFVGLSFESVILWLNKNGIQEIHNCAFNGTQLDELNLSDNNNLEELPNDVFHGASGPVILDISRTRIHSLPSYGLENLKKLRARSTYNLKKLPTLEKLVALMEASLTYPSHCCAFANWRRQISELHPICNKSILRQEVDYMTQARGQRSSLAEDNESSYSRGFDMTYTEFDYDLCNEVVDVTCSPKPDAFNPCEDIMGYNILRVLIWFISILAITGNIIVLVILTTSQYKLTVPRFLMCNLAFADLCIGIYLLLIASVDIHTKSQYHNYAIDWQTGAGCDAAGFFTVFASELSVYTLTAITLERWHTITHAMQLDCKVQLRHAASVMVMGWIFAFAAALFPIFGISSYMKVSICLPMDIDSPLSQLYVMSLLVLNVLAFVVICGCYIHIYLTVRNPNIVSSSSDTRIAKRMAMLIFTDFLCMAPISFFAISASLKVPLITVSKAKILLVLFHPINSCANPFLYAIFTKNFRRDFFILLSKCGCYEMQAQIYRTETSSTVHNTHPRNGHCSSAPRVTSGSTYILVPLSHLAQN

Question: For `COc1ccc(-c2csc(/C(C#N)=C\c3ccc(O)c([N+](=O)[O-])c3)n2)cc1OC`, which max inhibition is on record?
Answer: 87.2% (active)

Question: Which max inhibition does the source give for `Cc1ccc(-n2[nH]c(C)c(/C=N/Nc3ccc([N+](=O)[O-])cc3[N+](=O)[O-])c2=O)cc1C` here?
Answer: 81.1% (active)

Question: For `CCC(=O)OCCNc1cc(Sc2nccn2C)c2nonc2c1[N+](=O)[O-]`, which max inhibition is on record?
Answer: 20%

Question: Which max inhibition does the source give for `CC(=O)Oc1c(C)cc(Cl)cc1C(=O)Nc1ccc([N+](=O)[O-])cc1Cl` here?
Answer: 63.6% (active)

Question: With `O=c1cc(C(F)(F)F)[nH]c2c(C(F)(F)F)cccc12` as the compound, how does the max inhibition read?
Answer: 82.4% (active)

Question: For `COc1ccc(OCC(=O)NC(=S)Nc2ccc(N3CCOCC3)c(Cl)c2)cc1`, which max inhibition is on record?
Answer: 87.6% (active)

Question: With `O=C1/C(=C\c2cc([N+](=O)[O-])ccc2O)SC(=S)N1Cc1ccc(Cl)cc1` as the compound, how does the max inhibition read?
Answer: 94.2% (active)

Question: How did the max inhibition turn out when `O=C(COc1cccc2ccccc12)Nc1ccc(Cl)cc1C(=O)O` was run?
Answer: 62.5% (active)
